Results from PubChem BioAssay AID1159580 (chemical genetic matrix, 2015).
Several values for one entry are separate records, joined by “and”; a condition that tells them apart may be missing. Identical values can stand only once. In all, about 5,500 compounds went through this assay and about 2,000 (36%) were called active. About 18% were inconclusive and are not listed. No stated cut-off is given here; in the data, active means normalized growth mostly below about 0.91 (no sharp cut-off); inconclusive means no clear call, values can overlap the other calls; inactive means mostly above about 0.92. This is one part of the list.

Assay: chemical genetic growth profiling, strain panel (AID 1159580);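 further: tested at 20 µM; growth read once vehicle control cultures reached saturation at 30 °C; 1 = growth at the plate median or of vehicle wells; lower values mean less growth of the strain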
Conditions: S. cerevisiae deletion strains, growth OD

Measured: normalized growth

CCCCN1CCCCC1C(=O)Nc1c(C)cccc1C (configuration not stated)
inactive: locus YAL013W, strain DEP1, hits give low values 1.02 | locus YAL021C, strain ccr4, hits give low values 0.992 | locus YAL026C, strain drs2, hits give low values 1.01 | locus YAL030W, strain snc1, hits give low values 0.991 | locus YBL061C, strain skt5, hits give low values 0.992 | locus YBR009C, strain hhf1, hits give low values 0.976 | locus YBR021W, strain FUR4, hits give low values 1.01 | locus YBR023C, strain chs3, hits give low values 0.977 | locus YBR171W, strain sec66, hits give low values 0.991 | locus YBR229C, strain ROT2, hits give low values 1.02 | locus YBR231C, strain swc5, hits give low values 0.995 | locus YBR279W, strain paf1, hits give low values 0.994 | locus YCL011C, strain gbp2, hits give low values 0.986 | locus YCL016C, strain dcc1, hits give low values 1 | locus YCL029C, strain bik1, hits give low values 0.986 | locus YCL061C, strain MRC1, hits give low values 0.981 | locus YCL069W, strain vba3, hits give low values 0.99 | locus YCR088W, strain abp1, hits give low values 0.986 | locus YDL005C, strain med2, hits give low values 0.984 | locus YDL035C, strain GPR1, hits give low values 1.03 | locus YDL040C, strain nat1, hits give low values 1 | locus YDL074C, strain BRE1, hits give low values 1.01 | locus YDL101C, strain DUN1, hits give low values 1.01 | locus YDL134C, strain PPH21, hits give low values 1.01 | locus YDL185W, strain tfp1, hits give low values 0.995 | locus YDL192W, strain arf1, hits give low values 1 | locus YDR001C, strain nth1, hits give low values 0.978 | locus YDR069C, strain doa4, hits give low values 0.972 | locus YDR101C, strain arx1, hits give low values 1 | locus YDR137W, strain rgp1, hits give low values 0.965 | locus YDR150W, strain NUM1, hits give low values 1.02 | locus YDR159W, strain sac3, hits give low values 0.984 | locus YDR162C, strain NBP2, hits give low values 1.02 | locus YDR195W, strain ref2 0.967 | locus YDR297W, strain sur2, hits give low values 0.986 | locus YDR318W, strain mcm21, hits give low values 0.995 | locus YDR334W, strain swr1, hits give low values 0.969 | locus YDR335W, strain msn5, hits give low values 0.987 | locus YDR388W, hits give low values 0.986 | locus YDR392W, strain spt3, hits give low values 0.991 | locus YDR502C, strain sam2, hits give low values 1 | locus YEL003W, strain gim4, hits give low values 0.983 | locus YEL037C, strain rad23, hits give low values 0.993 | locus YEL061C, strain CIN8 (second series), hits give low values 0.973 | locus YEL061C, strain CIN8, hits give low values 1.01 | locus YER015W, strain faa2, hits give low values 0.992 | locus YER016W, strain bim1, hits give low values 0.987 | locus YER110C, hits give low values 0.995 | locus YER111C, strain swi4, hits give low values 1.01 | locus YER155C, strain BEM2 (second series), hits give low values 0.997 | locus YER155C, strain BEM2, hits give low values 1 | locus YER167W, strain BCK2, hits give low values 1.03 | locus YFR010W, strain ubp6, hits give low values 0.974 | locus YGL078C, strain dbp3, hits give low values 0.996 | locus YGL086W, strain mad1, hits give low values 1.01 | locus YGL167C, strain pmr1, hits give low values 0.992 | locus YGL173C, strain kem1, hits give low values 1.01 | locus YGL227W, strain vid30, hits give low values 0.973 | locus YGL240W, strain doc1, hits give low values 0.98 | locus YGL248W, strain PDE1, hits give low values 1.02 | locus YGL253W, strain hxk2, hits give low values 0.994 | locus YGR078C, strain PAC10, hits give low values 1.01 | locus YGR135W, strain pre9, hits give low values 0.997 | locus YGR229C, strain SMI1, hits give low values 1.01 | locus YGR252W, strain gcn5, hits give low values 1.06 | locus YHR013C, strain ard1, hits give low values 0.988 | locus YHR027C, strain rpn1, hits give low values 0.99 | locus YHR030C, strain SLT2, hits give low values 1.01 and 0.987 | locus YHR079C, strain IRE1 (second series), hits give low values 0.99 | locus YHR079C, strain IRE1, hits give low values 0.975 | locus YHR094C, strain hxt1, hits give low values 0.997 | locus YHR129C, strain ARP1, hits give low values 1.01 | locus YHR142W, strain chs7, hits give low values 0.999 | locus YHR200W, strain rpn10, hits give low values 0.986 | locus YIL066C, strain RNR3, hits give low values 1.01 | locus YIL073C, strain SPO22, hits give low values 0.989 | locus YIL125W, strain kgd1, hits give low values 0.997 | locus YIR030C, strain dcg1, hits give low values 0.992 | locus YJL092W, strain hpr5, hits give low values 0.969 | locus YJL095W, strain BCK1 (second series), hits give low values 0.995 | locus YJL095W, strain BCK1, hits give low values 1 and 0.971 | locus YJL115W, strain asf1, hits give low values 0.998 | locus YJL129C, strain trk1, hits give low values 0.966 | locus YJL134W, strain LCB3, hits give low values 1.01 | locus YJL154C, strain vps35, hits give low values 0.991 | locus YJL164C, strain tpk1, hits give low values 0.978 | locus YJL166W, strain qcr8, hits give low values 0.994 | locus YJL168C, strain set2, hits give low values 0.99 | locus YJL187C, strain SWE1 (second series), hits give low values 1.01 | locus YJL187C, strain SWE1, hits give low values 0.99 | locus YJR043C, strain POL32, hits give low values 1.01 | locus YJR066W, strain TOR1, hits give low values 0.957
